From PubChem BioAssay
Only some compounds are listed: those with a hit (about 2.4% of all), similar ones and a draw of the others.
Pol eta inh-1 = qHTS for Inhibitors of Polymerase Eta. DNA polymerase eta (Homo sapiens), Q9Y253. recombinant Pol eta, fluorescent DNA replication assay. Potency, µM (highest dose often 114 µM), for the others: at the highest dose activity change, negative = inhibition, hits mostly inhibitors. 390,000 compounds, 1.2% hits. AID 588591, 2011; also: potency is read from the fitted curve at half-maximal effect; % is scaled to controls: 0 for no effect and ±100 for the full control effect
Target sequence (Q9Y253 whole entry, looked up): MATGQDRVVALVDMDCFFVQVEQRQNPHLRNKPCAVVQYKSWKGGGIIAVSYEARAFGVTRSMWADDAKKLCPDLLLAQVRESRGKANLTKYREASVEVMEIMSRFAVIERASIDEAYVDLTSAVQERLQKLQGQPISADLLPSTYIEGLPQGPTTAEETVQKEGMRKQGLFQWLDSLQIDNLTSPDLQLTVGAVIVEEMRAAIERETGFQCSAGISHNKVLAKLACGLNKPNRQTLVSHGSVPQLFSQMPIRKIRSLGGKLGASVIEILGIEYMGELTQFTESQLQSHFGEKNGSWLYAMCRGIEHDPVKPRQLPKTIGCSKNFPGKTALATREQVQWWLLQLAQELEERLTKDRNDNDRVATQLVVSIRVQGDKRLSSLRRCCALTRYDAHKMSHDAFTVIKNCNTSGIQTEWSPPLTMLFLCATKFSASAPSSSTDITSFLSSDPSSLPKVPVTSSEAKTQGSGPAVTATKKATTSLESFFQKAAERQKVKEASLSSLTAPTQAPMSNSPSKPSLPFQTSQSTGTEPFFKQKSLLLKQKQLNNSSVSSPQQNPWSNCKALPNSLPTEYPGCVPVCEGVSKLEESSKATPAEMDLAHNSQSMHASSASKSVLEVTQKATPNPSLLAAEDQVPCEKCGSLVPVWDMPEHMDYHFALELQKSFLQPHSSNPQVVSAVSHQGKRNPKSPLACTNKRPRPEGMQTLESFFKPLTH
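Fluorescent replication assay: 50 nM final substrate added after a 15 min room-temperature compound preincubation with 10 nM enzyme. Signal taken at 0 min and again at 10 min.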
Pol kappa inh-1 = qHTS for Inhibitors of Polymerase Kappa | Potency, µM (titrated, usually from 107 µM), for inactives: at the highest dose activity, negative = inhibition, hits mostly inhibitors | AID 588579, 2011 | 400,000 compounds, 0.53% hits | purified Pol kappa, fluorescent DNA synthesis assay, 10 min; also: potency is read from the fitted curve at half-maximal effect; % is scaled to controls: 0 for no effect and ±100 for the full control effect
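10 nM Pol kappa was preincubated with compounds for 15 min at room temperature. Reaction started with 50 nM (final) substrate. Fluorescence read kinetically at 0 and 10 min.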
FEN1 inh-1 = qHTS Assay for the Inhibitors of Human Flap endonuclease 1 (FEN1). P39748. Recombinant FEN1 flap cleavage, fluorescence, 15 min. Potency, µM (highest dose often 114 µM), inactives show at the top dose activity change, negative = inhibition, actives largely listed as inhibitors. AID 588795, 2011. 390,000 compounds, 0.35% hits; also: potency is read from the fitted curve at half-maximal effect; % is scaled to controls: 0 for no effect and ±100 for the full control effect; nearly all actives have a fitted effect of over 65% in size
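Recombinant FEN1 (10 nM) was preincubated with pin-transferred compounds for 15 min at room temperature, then flap DNA substrate (50 nM final) was added. Plates were read at 0 and 15 min, and normalized concentration–response data were fitted to a four-parameter Hill equation.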
POLI inh = qHTS for Inhibitors of Polymerase Iota; Potency, µM (titrated, usually from 115 µM), for the others: at the top dose activity, negative = inhibition, usual class: inhibitors; DNA polymerase iota (Homo sapiens), Q9UNA4; Pol iota fluorescent replication assay, 10 min; AID 588590, 2011; 390,000 compounds, 1% hits; also: potency is read from the fitted curve at half-maximal effect
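Fluorescent replication assay read twice, at 0 min and 10 min after adding 50 nM (final) substrate. Enzyme (10 nM) and compounds were first incubated 15 min at room temperature; enzyme-free buffer wells were negative controls.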
WRN helicase inh-1 = qHTS for Inhibitors of WRN Helicase | Bifunctional 3'-5' exonuclease/ATP-dependent helicase WRN (Homo sapiens), Q14191 | WRN helicase unwinding, fluorescent forked duplex, kinetic | Potency, µM (titrated, usually from 114 µM), inactives show top-dose activity change, negative = inhibition, usual class: inhibitors | 360,000 compounds, 0.46% hits | AID 651768, 2012; also: potency is read from the fitted curve at half-maximal effect; % is scaled to controls: 0 for no effect and ±100 for the full control effect; nearly all actives have a fitted effect of over 55% in size
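Enzyme (20 nM final) and test compound sit together 15 min at room temperature before substrate addition. Substrate is a single-forked duplex oligonucleotide (100 nM) labelled with fluorophore and quencher, with 2 mM ATP; helicase unwinding raises red fluorescence, read kinetically.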
POLB inh = qHTS Assay for Inhibitors of DNA Polymerase Beta; Pol beta primer extension/strand displacement, fluorescence kinetic; Potency, µM (titrated, usually from 114 µM), without a hit: at the highest dose activity change, negative = inhibition, usual class: inhibitors; 340,000 compounds, 1.3% hits; also: potency is read from the fitted curve at half-maximal effect; % is scaled to controls: 0 for no effect and ±100 for the full control effect
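Homogeneous kinetic assay of primer extension and strand displacement by 10 nM Pol beta, preincubated 15 min at room temperature with compound before 50 nM substrate (final) was added. Read at 0 and 10 min; four-parameter Hill fit.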
BAZ2B inh = qHTS Assay for Inhibitors of BAZ2B: Hit Validation; shares compounds with Pol kappa inh-1; AID 588809, 2011; AlphaScreen BAZ2B / biotin-H3K14Ac peptide displacement; 25 compounds, 100% hits; Potency, µM, actives largely listed as inhibitors; calls by dose curve
BAZ2B bead ctr = qHTS Assay for Inhibitors of BAZ2B: Hit Validation in AlphaScreen Counterscreen. shares compounds with Pol kappa inh-1. AlphaScreen biotin-His6 peptide bead counterscreen, signal decrease. Potency, µM (series often up to 57.1 µM), for the others: top-dose activity change, negative = inhibition, usual class: inhibitors. 25 tested, under 10 active;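 active = clear concentration-dependent signal drop in the bead assay lacking the target, so a primary-screen artifact; inconclusive = weak, partial or single-dose response; inactive = no response, so a real primary hit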
TbPGK inh = qHTS for inhibitors of Phosphogylcerate Kinase: Hit Validation Screen | Potency, µM (doses to about 57.5 µM), without a hit: top-dose activity change, negative = inhibition, hits mostly inhibitors | shares compounds with Pol kappa inh-1 | 500 compounds, 79% hits | TbPGK coupled GAPDH assay, Kinase-Glo luminescence; also: potency is read from the fitted curve at half-maximal effect; % is scaled to controls: 0 for no effect and ±100 for the full control effect; nearly all actives have a fitted effect of over 65% in size
POLI cherry-pick = qHTS for Inhibitors of Polymerase Iota: Confirmatory Assay for Cherry-picked Compounds. shares compounds with Pol kappa inh-1. Pol iota primer extension, TAMRA/BHQ fluorescence. Potency, µM, actives largely listed as inhibitors. 1,500 compounds, 77% hits. AID 720496, 2013; also: potency is read from the fitted curve at half-maximal effect
Pol kappa inh-2 = qHTS for Inhibitors of Polymerase Kappa: Confirmatory Assay for Cherry-picked Compounds; shares compounds with Pol eta inh-1; purified Pol-kappa, fluorescent strand-displacement substrate; Potency, µM, actives largely listed as inhibitors; 920 compounds, 76% hits; AID 720501, 2013; also: potency is read from the fitted curve at half-maximal effect
Pol eta inh-2 = qHTS for Inhibitors of Polymerase Eta: Confirmatory Assay for Cherry-picked Compounds; 2,600 compounds, 64% hits; Potency, µM, hits mostly inhibitors; Pol eta primer extension, TAMRA/BHQ fluorescence, 10 min; shares compounds with Pol eta inh-1; also: potency is read from the fitted curve at half-maximal effect
FEN1 inh-2 = qHTS Assay for the Inhibitors of FEN1: Confirmatory Assay for Cherry-picked Compounds | shares compounds with FEN1 inh-1 | FEN1 flap cleavage, TAMRA/BHQ2 fluorogenic DNA substrate | Potency, µM, hits mostly inhibitors | 880 compounds, 79% hits; also: potency is read from the fitted curve at half-maximal effect; nearly all actives have a fitted effect of over 60% in size
WRN helicase inh-2 = qHTS for Inhibitors of WRN Helicase: Confirmatory Assay for Cherry-picked Compounds | WRN helicase DNA unwinding, fluorescence kinetic | shares compounds with WRN helicase inh-1 | AID 720497, 2013 | Potency, µM (titrated, usually from 57.1 µM), for inactives: top-dose activity, negative = inhibition, hits mostly inhibitors | 610 compounds, 63% hits; also: potency is read from the fitted curve at half-maximal effect; nearly all actives have a fitted effect of over 65% in size
TO displacement = qHTS for Inhibitors of WRN Helicase: Thiazole Orange DNA Binding Counterscreen; shares compounds with WRN helicase inh-1; thiazole orange DNA binding displacement, fluorescence; Potency, µM (doses to about 57.1 µM), inactives show top-dose activity change, negative = inhibition, most hits filed as inhibitors; 610 compounds, 10% hits; AID 720499, 2013;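 also: drop in dye fluorescence marks compound binding to DNA; potency is read from the fitted curve at half-maximal effect; % is scaled to controls: 0 for no effect and ±100 for the full control effect; nearly all actives have a fitted effect of over 60% in size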
BLM helicase inh = qHTS for Inhibitors of WRN Helicase: BLM Helicase Counterscreen for WRN Inhibitors; shares compounds with WRN helicase inh-1; Recombinant BLM helicase DNA unwinding, red fluorescence; Potency, µM (titrated, usually from 57.1 µM), for the others: top-dose activity change, negative = inhibition, actives largely listed as inhibitors; 610 compounds, 60% hits; AID 720503, 2013; also: potency is read from the fitted curve at half-maximal effect; nearly all actives have a fitted effect of over 60% in size
* = called active by the depositor; ? = inconclusive; nt = no result given; [ ] = dose if it differs, or a comment. Unless noted, calls follow the shape of the dose curve; as a rule, active = well fitted curve in the direction sought with a large enough effect; inconclusive = small, poorly fitted or top-dose-only effect, or another doubt; inactive = no such curve, though single readings can be large; an effect the other way counts as inactive or inconclusive.

SMILES	Pol eta inh-1	Pol kappa inh-1	FEN1 inh-1	POLI inh	WRN helicase inh-1	POLB inh	TbPGK inh	POLI cherry-pick	Pol eta inh-2	WRN helicase inh-2	TO displacement	BLM helicase inh	others
O=C1c2ccccc2-c2cc3ccccc3cc21	-17.4%	-15.7%	?	8.4%	8.8%	nt	nt	nt	nt	nt	nt	nt
CC(C)(C)OC(=O)N1CC[C@H]1COc1cnc[c]([Sn]([CH3])([CH3])[CH3])c1	nt	-6.7%[12 µM]	nt	nt	nt	nt	nt	nt	nt	nt	nt	nt
COc1ccc(OC)c(NC(=O)COC(=O)c2cc3c(s2)CCC3)c1	10µM*	12.6µM*	?	3.55µM*	23.8µM*	7.94µM*	4.61µM*	9.47*	15.1*	17.1µM*	?	3.04µM*	BAZ2B inh=22.4*;BAZ2B bead ctr=?
N/C(=N\N=C/c1ccc(-c2ccc(O)c(C(=O)O)c2)o1)N[N+](=O)[O-]	4.47µM*	8.91µM*	50.1µM*	3.55µM*	25.1µM*	3.55µM*	6.51µM*	2.99*	4.26*	7.64µM*	?	6.81µM*	Pol kappa inh-2=2.99*
CC1C(=O)OC2C1CC[C@@]1(C)C=CC(=O)[C@@]3(C)O[C@@]213 (stereo not given in full)	nt	-3.6%[60.1 µM]	nt	nt	nt	nt	nt	nt	nt	nt	nt	nt
NS(=O)(=O)c1ccc(-c2ccc(C=C3C(=O)NC(=O)NC3=O)o2)cc1	18.2%	-17.7%	?	?	-24.3%[11.6 µM]	18.2%	nt	nt	nt	nt	nt	nt
COP(=S)(OC)Oc1ccc([N+](=O)[O-])cc1	nt	-16.7%[60.1 µM]	nt	nt	nt	nt	nt	nt	nt	nt	nt	nt
O=C(O)CCC1NCC2CC1CN1CCCCC21 (stereo not given)	nt	-6.0%[60.1 µM]	nt	nt	nt	nt	nt	nt	nt	nt	nt	nt
C[C@@]12CC[C@H](O)C[C@@H]1CC[C@H]1[C@@H]2C[C@@H](O)[C@]2(C)[C@@H](C3=CC(=O)OC3)CC[C@]12O	nt	-5.7%[12 µM]	nt	nt	nt	nt	nt	nt	nt	nt	nt	nt
C=CCN1C(=O)NC(=O)/C(=C/c2cccn2C)C1=O	0.2%	-9.3%	-3.0%	?	-17.9%	2.4%	nt	nt	nt	nt	nt	nt
CCCCN1C(=O)/C(=C/C=C/c2ccco2)C(=O)NC1=S	3.55µM*	17.8µM*	25.1µM*	28.2µM*	2.67µM*	3.55µM*	13µM*	23.8*	16.9*	12.1µM*	82.6%	6.81µM*	FEN1 inh-2=33.8*
CCc1ccc(N2C(=O)NC(=O)/C(=C\C=C\c3ccco3)C2=O)cc1	20µM*	35.5µM*	22.4µM*	7.08µM*	?	?	nt	37.7*	30.1*	nt	nt	nt	Pol kappa inh-2=15*
O=C(Nc1ccc2oc(-c3cccnc3)nc2c1)c1ccc(-c2cccc(Cl)c2)o1	70.8µM*	-17.2%	?	-7.1%	nt	?	nt	42.3*	75.7*	19.2µM*	13.7%	6.81µM*
CCCN(CCC)[C@@H]1CCc2c(OC)cccc2[C@@H]1C	nt	4.0%[19.4 µM]	nt	nt	nt	nt	nt	nt	nt	nt	nt	nt
COc1ccc(CN2C(=O)NC(=O)/C(=C/c3ccoc3)C2=O)cc1	20µM*	20µM*	22.4µM*	10µM*	39.8µM*	10µM*	4.61µM*	18.9*	26.9*	7.64µM*	-2.6%	2.41µM*	FEN1 inh-2=75.7*
O=C1NC(=O)N(Cc2ccc(F)cc2)C(=O)/C1=C\C=C\c1ccco1	20µM*	?	?	14.1µM*	35.5µM*	?	nt	?	30.1*	7.64µM*	-12.4%	4.29µM*
